How the values were obtained:
Test in all cases: log2 ratio of Biotin-Ahx-Ub-VS probe labelling (fragment/DMSO); higher = less target engagement (more negative = stronger competition), active = hit call of the paper (q ≤ 0.05, log2 ratio ≤ -1)
Conditions in all cases: compound concentration: 200 uM; treatment time: 3 h
USP42 = target: T1, USP42 (UniProt Q9H9J4)
T1 sequence (whole entry): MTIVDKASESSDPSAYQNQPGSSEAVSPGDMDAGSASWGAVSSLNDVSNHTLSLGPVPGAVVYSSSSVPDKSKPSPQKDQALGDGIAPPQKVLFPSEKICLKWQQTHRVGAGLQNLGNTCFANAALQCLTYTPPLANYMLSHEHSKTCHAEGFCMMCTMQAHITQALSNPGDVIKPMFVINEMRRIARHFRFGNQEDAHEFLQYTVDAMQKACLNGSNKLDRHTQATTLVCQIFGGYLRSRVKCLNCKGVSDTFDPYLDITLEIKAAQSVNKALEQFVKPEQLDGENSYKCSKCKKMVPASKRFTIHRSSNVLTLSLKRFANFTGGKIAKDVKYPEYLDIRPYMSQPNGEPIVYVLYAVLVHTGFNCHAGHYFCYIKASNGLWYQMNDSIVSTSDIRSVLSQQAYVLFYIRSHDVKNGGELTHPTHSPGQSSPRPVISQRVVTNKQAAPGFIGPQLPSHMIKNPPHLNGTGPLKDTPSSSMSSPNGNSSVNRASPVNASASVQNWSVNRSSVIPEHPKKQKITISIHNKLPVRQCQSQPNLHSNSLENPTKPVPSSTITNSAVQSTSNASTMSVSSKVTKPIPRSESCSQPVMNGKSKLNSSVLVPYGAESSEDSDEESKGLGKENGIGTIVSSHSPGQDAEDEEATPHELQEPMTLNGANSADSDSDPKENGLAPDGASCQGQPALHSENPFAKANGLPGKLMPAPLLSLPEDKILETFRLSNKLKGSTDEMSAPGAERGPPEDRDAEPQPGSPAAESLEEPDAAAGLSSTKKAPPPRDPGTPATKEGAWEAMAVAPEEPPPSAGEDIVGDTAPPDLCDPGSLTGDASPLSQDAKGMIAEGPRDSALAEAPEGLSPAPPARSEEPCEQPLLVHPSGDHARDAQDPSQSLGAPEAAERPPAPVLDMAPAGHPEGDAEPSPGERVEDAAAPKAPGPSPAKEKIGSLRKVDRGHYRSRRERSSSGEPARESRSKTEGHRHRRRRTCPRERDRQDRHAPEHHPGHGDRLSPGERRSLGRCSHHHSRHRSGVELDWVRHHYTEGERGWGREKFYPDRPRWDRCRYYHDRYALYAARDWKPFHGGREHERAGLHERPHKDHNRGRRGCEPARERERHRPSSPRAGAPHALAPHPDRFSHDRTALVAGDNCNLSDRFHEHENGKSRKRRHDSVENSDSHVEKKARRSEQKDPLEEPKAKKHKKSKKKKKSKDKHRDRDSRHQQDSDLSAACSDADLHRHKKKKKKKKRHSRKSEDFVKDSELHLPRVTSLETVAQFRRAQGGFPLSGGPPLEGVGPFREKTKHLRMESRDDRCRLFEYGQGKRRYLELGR
Method in brief: (§1)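 HEK293T lysate in Tris/CHAPS/IGEPAL buffer with protease inhibitors (495 µg per sample) was given fragment at 200 µM or vehicle for 3 h, in triplicate. It then received Biotin-Ahx-Ub-VS at 0.5 µM final for 1 h. Labelled DUBs were NeutrAvidin-enriched, digested with LysC and trypsin, and run by diaPASEF LC-MS/MS. Values are average log2 fragment/vehicle ratios by unpaired t-test on global-median-normalised Spectronaut quantities of proteins with ≥2 unique peptides.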

USP46 = USP46 (UniProt P62068)
Method in brief: as §1

USP47 = target: T2, USP47 (UniProt Q96K76)
T2 sequence (whole entry): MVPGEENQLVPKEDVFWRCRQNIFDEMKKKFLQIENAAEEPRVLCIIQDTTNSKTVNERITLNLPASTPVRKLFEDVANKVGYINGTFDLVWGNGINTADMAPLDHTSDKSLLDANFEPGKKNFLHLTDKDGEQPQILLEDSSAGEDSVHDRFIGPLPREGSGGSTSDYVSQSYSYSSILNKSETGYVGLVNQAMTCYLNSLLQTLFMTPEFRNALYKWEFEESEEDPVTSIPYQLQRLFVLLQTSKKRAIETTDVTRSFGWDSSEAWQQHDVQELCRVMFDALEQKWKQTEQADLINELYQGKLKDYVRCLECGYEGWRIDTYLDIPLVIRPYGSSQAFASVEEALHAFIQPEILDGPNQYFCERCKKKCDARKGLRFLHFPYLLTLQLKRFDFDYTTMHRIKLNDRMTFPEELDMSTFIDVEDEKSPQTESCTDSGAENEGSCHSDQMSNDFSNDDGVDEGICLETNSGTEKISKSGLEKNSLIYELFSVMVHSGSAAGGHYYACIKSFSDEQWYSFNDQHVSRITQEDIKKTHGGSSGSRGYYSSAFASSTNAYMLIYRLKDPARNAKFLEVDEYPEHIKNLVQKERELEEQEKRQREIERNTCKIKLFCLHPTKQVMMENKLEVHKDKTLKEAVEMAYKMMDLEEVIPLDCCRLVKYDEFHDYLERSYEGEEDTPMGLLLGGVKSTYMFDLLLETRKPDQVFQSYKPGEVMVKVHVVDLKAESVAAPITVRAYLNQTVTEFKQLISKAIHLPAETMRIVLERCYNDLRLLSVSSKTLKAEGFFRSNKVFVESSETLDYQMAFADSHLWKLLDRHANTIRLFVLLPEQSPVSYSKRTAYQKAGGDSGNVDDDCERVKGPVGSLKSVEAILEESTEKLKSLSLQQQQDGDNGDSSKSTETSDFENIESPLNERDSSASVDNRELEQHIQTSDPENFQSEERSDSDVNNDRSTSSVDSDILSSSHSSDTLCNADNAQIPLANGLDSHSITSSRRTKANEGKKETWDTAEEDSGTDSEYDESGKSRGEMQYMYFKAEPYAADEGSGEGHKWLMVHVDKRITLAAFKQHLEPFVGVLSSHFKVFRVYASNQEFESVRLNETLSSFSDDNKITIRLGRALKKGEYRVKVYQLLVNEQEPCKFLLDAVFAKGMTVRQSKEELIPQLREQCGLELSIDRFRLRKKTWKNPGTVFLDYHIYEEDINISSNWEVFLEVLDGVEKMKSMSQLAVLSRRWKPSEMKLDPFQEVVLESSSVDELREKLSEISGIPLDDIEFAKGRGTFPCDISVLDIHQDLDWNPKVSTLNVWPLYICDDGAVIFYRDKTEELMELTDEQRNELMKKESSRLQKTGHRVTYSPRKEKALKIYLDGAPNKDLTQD
Method in brief: as §1

USP48 = target: T3, USP48 (UniProt Q86UV5)
T3 sequence (whole entry): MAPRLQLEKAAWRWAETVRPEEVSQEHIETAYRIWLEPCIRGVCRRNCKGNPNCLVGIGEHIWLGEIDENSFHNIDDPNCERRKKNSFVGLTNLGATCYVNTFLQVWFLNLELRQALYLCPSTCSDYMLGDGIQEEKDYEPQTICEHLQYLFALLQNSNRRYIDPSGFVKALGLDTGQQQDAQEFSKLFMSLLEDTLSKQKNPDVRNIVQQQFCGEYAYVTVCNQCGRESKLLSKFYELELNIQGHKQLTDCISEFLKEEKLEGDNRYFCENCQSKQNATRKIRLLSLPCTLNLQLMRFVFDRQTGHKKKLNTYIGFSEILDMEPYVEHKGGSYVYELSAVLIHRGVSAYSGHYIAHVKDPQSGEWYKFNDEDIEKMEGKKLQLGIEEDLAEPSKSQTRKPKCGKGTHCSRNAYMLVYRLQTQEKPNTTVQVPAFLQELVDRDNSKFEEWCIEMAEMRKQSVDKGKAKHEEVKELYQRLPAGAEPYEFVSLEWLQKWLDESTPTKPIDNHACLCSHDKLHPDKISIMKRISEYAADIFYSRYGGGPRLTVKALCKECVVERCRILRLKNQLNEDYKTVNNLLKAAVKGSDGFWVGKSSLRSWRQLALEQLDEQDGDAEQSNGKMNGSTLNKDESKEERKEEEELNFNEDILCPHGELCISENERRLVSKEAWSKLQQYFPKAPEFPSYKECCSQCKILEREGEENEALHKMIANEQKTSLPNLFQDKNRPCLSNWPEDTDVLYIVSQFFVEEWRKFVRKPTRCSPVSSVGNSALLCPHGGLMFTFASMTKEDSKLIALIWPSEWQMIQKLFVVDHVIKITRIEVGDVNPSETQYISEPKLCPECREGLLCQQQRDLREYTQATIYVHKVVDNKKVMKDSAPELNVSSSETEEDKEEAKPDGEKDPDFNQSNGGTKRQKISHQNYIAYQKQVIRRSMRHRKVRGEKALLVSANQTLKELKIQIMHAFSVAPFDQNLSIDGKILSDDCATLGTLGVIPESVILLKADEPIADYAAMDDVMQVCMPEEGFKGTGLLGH
Method in brief: as §1

USP5 = target: T4, USP5 (UniProt P45974)
T4 sequence (whole entry): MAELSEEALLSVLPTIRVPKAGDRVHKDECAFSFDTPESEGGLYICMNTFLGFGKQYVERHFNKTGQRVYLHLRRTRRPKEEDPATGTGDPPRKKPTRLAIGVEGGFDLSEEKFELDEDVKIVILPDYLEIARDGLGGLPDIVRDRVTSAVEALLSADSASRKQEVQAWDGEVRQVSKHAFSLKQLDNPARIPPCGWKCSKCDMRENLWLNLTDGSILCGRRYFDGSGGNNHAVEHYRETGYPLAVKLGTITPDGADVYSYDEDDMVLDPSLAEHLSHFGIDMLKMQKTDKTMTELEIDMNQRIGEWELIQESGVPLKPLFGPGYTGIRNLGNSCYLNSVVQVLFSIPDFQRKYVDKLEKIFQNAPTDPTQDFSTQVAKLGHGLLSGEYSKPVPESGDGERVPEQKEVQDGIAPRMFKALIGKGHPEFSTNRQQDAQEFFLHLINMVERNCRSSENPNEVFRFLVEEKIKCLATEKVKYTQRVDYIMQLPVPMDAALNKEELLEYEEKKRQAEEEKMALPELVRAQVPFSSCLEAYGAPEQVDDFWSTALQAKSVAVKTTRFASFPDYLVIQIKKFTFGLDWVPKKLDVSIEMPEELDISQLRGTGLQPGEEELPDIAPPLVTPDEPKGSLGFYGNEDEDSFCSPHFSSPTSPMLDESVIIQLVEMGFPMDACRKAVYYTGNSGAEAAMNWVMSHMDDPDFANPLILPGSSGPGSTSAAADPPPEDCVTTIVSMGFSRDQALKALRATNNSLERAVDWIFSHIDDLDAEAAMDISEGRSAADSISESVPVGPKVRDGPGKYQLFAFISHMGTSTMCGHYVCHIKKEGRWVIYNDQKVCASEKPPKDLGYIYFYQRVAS
Method in brief: as §1

USP54 = USP54 (UniProt Q70EL1)
Method in brief: as §1

USP7 = USP7 (UniProt Q93009)
Method in brief: as §1

USP8 = target: T5, USP8 (UniProt P40818)
T5 sequence (whole entry): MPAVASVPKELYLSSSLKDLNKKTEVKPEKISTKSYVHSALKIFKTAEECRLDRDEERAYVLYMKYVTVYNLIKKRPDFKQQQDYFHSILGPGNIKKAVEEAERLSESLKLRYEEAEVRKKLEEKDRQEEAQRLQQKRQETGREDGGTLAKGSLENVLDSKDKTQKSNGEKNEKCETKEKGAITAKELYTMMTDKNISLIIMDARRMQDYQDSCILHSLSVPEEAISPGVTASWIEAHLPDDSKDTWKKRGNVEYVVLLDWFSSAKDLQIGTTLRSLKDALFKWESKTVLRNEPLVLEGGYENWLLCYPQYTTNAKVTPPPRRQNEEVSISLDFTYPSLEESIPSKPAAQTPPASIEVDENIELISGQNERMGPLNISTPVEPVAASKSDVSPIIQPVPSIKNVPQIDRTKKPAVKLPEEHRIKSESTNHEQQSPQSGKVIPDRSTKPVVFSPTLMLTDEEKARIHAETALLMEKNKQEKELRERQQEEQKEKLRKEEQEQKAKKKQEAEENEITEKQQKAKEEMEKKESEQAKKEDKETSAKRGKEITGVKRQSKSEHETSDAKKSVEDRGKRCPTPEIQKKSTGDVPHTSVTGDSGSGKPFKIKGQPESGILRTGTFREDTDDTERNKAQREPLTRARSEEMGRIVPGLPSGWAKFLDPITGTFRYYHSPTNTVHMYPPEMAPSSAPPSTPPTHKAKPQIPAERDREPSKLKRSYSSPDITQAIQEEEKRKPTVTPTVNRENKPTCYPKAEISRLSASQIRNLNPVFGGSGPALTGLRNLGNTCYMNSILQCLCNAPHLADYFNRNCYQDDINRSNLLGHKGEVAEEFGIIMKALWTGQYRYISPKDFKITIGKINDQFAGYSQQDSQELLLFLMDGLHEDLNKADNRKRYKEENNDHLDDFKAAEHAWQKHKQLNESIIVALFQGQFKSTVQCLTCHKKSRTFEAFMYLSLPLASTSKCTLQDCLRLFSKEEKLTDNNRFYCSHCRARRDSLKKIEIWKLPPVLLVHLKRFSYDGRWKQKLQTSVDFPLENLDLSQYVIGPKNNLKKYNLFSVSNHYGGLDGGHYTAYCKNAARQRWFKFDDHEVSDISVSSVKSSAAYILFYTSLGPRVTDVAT
Method in brief: as §1

Measured: log2 ratio of Biotin-Ahx-Ub-VS probe labelling

Sequence of USP7 (Q93009 whole entry, looked up): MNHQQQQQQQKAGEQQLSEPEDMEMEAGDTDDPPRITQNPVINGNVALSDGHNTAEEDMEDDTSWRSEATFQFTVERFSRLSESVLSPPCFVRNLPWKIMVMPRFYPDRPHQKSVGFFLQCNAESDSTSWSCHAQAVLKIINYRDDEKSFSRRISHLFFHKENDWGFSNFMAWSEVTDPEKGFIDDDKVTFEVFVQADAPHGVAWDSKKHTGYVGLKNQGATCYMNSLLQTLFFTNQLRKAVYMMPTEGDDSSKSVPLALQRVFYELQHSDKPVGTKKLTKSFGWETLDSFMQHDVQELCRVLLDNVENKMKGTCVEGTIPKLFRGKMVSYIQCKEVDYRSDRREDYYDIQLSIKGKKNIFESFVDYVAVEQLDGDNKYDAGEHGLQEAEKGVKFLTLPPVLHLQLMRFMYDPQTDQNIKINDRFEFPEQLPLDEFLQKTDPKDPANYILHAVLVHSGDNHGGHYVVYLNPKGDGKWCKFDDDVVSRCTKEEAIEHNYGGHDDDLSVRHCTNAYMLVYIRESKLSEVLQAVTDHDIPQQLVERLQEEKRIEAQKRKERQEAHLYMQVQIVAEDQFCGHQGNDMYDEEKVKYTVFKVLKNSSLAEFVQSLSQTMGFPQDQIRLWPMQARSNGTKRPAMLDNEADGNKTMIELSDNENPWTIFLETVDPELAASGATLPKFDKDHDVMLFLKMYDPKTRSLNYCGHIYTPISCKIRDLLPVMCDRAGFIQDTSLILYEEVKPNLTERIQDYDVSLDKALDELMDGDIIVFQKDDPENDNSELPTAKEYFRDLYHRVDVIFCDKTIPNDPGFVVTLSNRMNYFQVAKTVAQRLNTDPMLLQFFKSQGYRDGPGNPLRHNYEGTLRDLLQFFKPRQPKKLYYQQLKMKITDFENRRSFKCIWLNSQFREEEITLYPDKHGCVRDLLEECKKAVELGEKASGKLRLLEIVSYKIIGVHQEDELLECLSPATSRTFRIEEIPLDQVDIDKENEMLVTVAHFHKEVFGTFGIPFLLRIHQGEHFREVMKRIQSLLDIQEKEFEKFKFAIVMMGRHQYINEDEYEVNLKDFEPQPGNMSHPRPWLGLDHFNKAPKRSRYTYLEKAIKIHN
Sequence of USP54 (Q70EL1 whole entry): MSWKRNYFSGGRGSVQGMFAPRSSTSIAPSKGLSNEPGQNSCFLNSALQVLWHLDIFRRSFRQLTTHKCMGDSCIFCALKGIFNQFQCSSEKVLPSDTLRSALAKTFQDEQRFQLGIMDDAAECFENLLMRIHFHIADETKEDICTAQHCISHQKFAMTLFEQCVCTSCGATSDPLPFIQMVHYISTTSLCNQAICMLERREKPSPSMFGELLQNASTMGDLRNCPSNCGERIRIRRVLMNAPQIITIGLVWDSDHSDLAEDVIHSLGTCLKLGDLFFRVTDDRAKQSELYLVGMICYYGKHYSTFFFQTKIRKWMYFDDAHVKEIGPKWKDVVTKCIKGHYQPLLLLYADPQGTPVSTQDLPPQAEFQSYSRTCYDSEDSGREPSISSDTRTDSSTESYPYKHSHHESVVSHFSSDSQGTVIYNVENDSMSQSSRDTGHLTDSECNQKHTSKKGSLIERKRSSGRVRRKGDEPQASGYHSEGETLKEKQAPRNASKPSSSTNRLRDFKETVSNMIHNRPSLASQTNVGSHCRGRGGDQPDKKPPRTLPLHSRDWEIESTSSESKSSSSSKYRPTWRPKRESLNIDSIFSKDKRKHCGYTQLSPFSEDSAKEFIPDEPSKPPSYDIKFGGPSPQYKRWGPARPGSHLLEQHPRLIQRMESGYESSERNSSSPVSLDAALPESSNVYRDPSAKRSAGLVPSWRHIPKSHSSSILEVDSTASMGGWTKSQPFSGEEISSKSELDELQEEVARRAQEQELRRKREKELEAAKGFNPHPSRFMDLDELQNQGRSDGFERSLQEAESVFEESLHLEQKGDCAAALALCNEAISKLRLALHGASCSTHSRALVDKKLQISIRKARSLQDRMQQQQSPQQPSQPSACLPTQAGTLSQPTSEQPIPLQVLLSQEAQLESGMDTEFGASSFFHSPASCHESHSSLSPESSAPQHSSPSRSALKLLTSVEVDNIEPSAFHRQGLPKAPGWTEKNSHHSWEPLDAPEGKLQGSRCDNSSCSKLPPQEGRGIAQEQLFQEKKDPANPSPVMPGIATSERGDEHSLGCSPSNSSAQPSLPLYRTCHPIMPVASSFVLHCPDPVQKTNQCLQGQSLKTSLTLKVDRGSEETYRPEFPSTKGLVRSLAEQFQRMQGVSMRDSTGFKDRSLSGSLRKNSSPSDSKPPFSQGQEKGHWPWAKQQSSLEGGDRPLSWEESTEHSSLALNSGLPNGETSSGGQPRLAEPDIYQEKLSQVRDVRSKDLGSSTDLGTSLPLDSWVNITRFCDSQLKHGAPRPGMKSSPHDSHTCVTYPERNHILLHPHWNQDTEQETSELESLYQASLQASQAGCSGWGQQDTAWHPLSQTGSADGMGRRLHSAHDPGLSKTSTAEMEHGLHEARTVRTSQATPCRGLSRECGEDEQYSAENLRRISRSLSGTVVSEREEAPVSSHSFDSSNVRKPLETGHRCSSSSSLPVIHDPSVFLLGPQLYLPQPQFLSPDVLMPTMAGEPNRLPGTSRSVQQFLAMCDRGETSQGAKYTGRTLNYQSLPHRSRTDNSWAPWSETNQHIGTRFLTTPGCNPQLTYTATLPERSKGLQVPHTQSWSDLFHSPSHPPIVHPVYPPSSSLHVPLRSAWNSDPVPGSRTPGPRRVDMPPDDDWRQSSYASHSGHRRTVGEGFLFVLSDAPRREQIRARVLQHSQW
Sequence of USP46 (P62068 whole entry): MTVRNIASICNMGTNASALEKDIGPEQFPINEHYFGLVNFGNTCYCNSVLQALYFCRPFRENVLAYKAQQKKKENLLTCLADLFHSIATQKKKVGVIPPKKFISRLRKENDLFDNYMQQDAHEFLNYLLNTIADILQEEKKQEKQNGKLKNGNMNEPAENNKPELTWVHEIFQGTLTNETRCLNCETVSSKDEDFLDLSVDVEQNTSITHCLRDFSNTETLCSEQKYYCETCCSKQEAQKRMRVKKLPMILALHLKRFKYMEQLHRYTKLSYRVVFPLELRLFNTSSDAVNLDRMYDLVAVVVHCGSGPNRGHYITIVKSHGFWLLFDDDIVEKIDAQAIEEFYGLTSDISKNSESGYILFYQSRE

O=C(CCl)NCc1ccc(N2CCOCC2)nc1
inactive: USP42 -0.0847 | USP46 0.0882 | USP47 -0.466 | USP48 -0.188 | USP5 -0.217 | USP54 0.658 | USP7 -0.147 | USP8 -0.289
